The list is not random: actives were taken first. Their share in the collection is about 2.1%.
FUS suppressor – rescues growth of FUS-expressing yeast. S. cerevisiae FUS-expressing, growth rescue, OD600, 24 h. Potency, µM (top dose mostly 76.6 µM), hits mostly activators. 0.24% of 390,000 active. AID 1347120;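 note: plate controls were DMSO vehicle for no effect and reference control for full effect; nearly all actives have a fitted effect of over 55% in size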
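Cultures pregrown in 2.5% raffinose medium are shifted to minimal medium containing 2% galactose to express toxic FUS. Compounds are tested at several concentrations. After 24hr at 30C, growth is quantified at 600 nm absorbance.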
TDP43 rescue – inhibitors of TDP-43 toxicity in yeast. TDP-43 expressing yeast growth rescue, BacTiter-Glo, 24 h. Potency, µM (series often up to 46.1 µM), inactives show top-dose growth rescue (activation), hits mostly activators. 1.8% of 410,000 active. AID 652104; note: % of control where 0% means no effect; nearly all actives have a fitted effect of over 50% in size
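Luminescence from BacTiter-Glo reports growth of TDP-43-expressing yeast after 24 hr at 30 deg C with compound. Cells were raffinose-pregrown to mid-log, then seeded in galactose medium at OD600=0.02.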
aSyn yeast inh – inhibitors of alpha-synuclein toxicity in yeast; Yeast expressing alpha-synuclein, growth rescue, BacTiter-Glo, 24 h; Potency, µM (top dose mostly 46.1 µM), without a hit: at the top dose growth rescue (activation), usual class: activators; 0.14% of 370,000 active; note: % of control where 0% means no effect; nearly all actives have a fitted effect of over 65% in size
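Screening used galactose-induced yeast with toxic alpha-synuclein levels, exposed to compound for 24 hr at 30 deg C. Cell growth, read with BacTiter-Glo luminescence, gave the measured signal.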
Abeta yeast res – compounds reversing amyloid beta toxicity in yeast | yeast expressing A-beta42, growth rescue, OD600, 48 h; response scale: 0% DMSO, 100% iron-clioquinol control | Potency, µM (doses to about 46.1 µM), most hits filed as activators | 0.063% of 410,000 active | AID 1347071; note: nearly all actives have a fitted effect of over 55% in size
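Yeast A-beta toxicity model in growth medium with pinned compounds, 48 h at 30 C; growth read as absorbance at 600 nm. Normalized to FeCl3/clioquinol equimolar mix (positive) and DMSO (negative).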
Numbers without * were called inactive; i = inactive; ? = inconclusive; . = not tested or not shown; [ ] = another dose, or the depositor's remark. Calls come from the whole dose curve; as a rule, active = well fitted curve in the direction sought with a large enough effect; inconclusive = small, poorly fitted or top-dose-only effect, or another doubt; inactive = no such curve, though single readings can be large; an effect the other way counts as inactive or inconclusive. Potency is the fitted concentration of half-maximal effect.

SMILES | FUS suppressor | TDP43 rescue | aSyn yeast inh | Abeta yeast res
Cc1ccc(-c2cc(=O)[nH][nH]2)c(C)c1 | i | -4% | -8% | i
Cc1ccc(C)c(N2CCN(C(=O)CC3Sc4ccccc4NC3=O)CC2)c1 (configuration not stated) | ? | 22µM* | ? | i
COc1cc(NC(=O)N2c3ccccc3Sc3ccccc32)c(C(=O)O)cc1OC | i | ? | -2% | i
O=C(Nc1ccc(C(F)(F)F)cc1)c1cc(S(=O)(=O)NC2CCCCCC2)ccc1F | i | ? | . | ?
CCOc1ccc(OCc2ccc(C(=O)N(CC)CC)cc2)cc1 | i | 13µM* | -11% | i
Cc1cccc(NC(=O)Cn2cc(C(=O)C3CCCCC3)c3ccccc32)c1C | i | 0% | . | i
COc1ccc(S(=O)(=O)NCC(c2ccco2)S(=O)(=O)c2ccc(C)cc2)cc1F (configuration not stated) | i | ? | . | i
O=C(Nc1nccs1)C1CCN(S(=O)(=O)c2c(Cl)cccc2Cl)CC1 | i | 14µM* | 5% | ?
O=C(Nc1cccc(C(F)(F)F)c1)c1cccnc1NCCO | i | 4% | 0% | i
CCOC(=O)Cn1c(=O)oc2cc(S(=O)(=O)N3CCN(c4cc(C)ccc4C)CC3)ccc21 | i | 11% | . | i
COc1ccc(Cl)cc1NC(=O)c1ccc2c(c1)CCN2S(C)(=O)=O | i | -9% | . | i
O=C(c1ccc2ccccc2c1)N1CCN(S(=O)(=O)/C=C/c2ccccc2)CC1 | i | ? | 10% | i
COc1ccc2c(c1)CC[C@@H]1[C@@H]2CC[C@]2(C)[C@@H](C(C)=O)C[C@@H]12 | i | 3% | 9% | i
O=C(COC(=O)c1nc(Cl)ccc1Cl)Nc1ccc(Cl)cc1 | i | 16µM* | 0% | i
O=c1c2sc3ccccc3c2n(Cc2cccc(C(F)(F)F)c2)c(=O)n1-c1ccccc1 | i | ? | . | i
CCCN1CNc2c(c(=O)[nH]c(=S)n2CCCc2ccccc2)C1 | . | . | 1% | .
O=C(Nc1ccc(Br)cc1)C1CC(c2c(F)cccc2Cl)=NO1 (configuration not stated) | i | 11µM* | 7% | i
O=C(Cn1nc(C(F)(F)F)c2c1CCCC2)Nc1cccc(Cl)c1 | i | 9%[9.22 µM] | . | i
COc1cc(Cl)c(C)cc1NC(=O)c1nn(C)c2c1CSc1ccccc1-2 | i | 13% | . | i
Cc1ccc(C)c(NC(=O)CSc2cccc3cccnc23)c1 | i | 5.6µM* | 21% | i
CCc1c2c3n4c1CCC[C@@H]4C[C@@H]3O[Si](C(C)C)(C(C)C)OC(C)C2=O (some centres not stated) | i | . | . | .
O=C1N(Cc2ccccc2)c2ccccc2C1(O)c1c[nH]c2ccccc12 (configuration not stated) | i | 12% | . | i
CCCCn1nnnc1C(c1ccccc1)N1CCN(c2c(Cl)cncc2Cl)CC1 (configuration not stated) | i | 22µM* | -1% | i
CC(C)(C#N)Nc1ccccc1 | i | -3% | -4% | i
O=C(NCCc1ccccc1)c1ccc(-c2ccc(F)cc2)o1 | i | 20µM* | 0% | i
SMILES | FUS suppressor | TDP43 rescue | aSyn yeast inh | Abeta yeast res
CCOc1cc2c(cc1O)CCC1C2CCC2(C)C(O)CCC12 (configuration not stated) | . | 16µM* | 1% | i
CCN(C(=O)c1cn(-c2ccc(OC)cc2)c(=O)c2ccccc12)c1cccc(Cl)c1 | ? | 4% | . | i
C#CCOCCOCCOCCNc1nc(N2CCN(C(=O)CCCCCCCCCCNC(=O)[C@@H](CCSC)n3cc(CCO)nn3)CC2)nc(N2CCN(C(=O)CCCCCCCCCCNC(=O)[C@H](CO)n3cc(CCCCCN)nn3)CC2)n1 | ? | 9% | -37% | i
COC1CCC2(C)C(=CCC3C4CC(O)CC4(C)CCC32)C1 (configuration not stated) | . | 14µM* | 16% | i
COc1ccc(NC(=O)COC(=O)/C=C/c2cccs2)c(OC)c1 | i | 14% | 0% | i
O/N=C\c1ccc(-c2ccccc2)o1 | . | 8.9µM* | -6% | i
CN(C)C(=O)c1cccc(-c2cnc3c(NC=O)cc(-c4cccc(C(F)(F)F)c4)cn23)c1 | 28µM* | 0% | -2% | i
Oc1ccccc1/C=N/Nc1cccc2cccnc12 | i | 18µM* | -17% | i
O=C(NCCOc1ccccc1Cl)c1cc(F)c(F)cc1Cl | . | 8.9µM* | 14% | i
CC(C)[C@H](NC(=O)OC(C)(C)C)c1nnc(S(=O)(=O)Cc2c(F)cccc2Cl)o1 | i | 11µM* | -22% | i
COc1ccc(CS(=O)(=O)/C(Cl)=C(/Cl)C(=O)Nc2ccc(OC)nc2)cc1 | i | 13µM* | ? | i
Cc1ccc(Nc2nc(COC(=O)C3CC3)cs2)cc1 | i | 13µM* | -24% | i
CCCCCOc1ccc(C(=O)N(Cc2ccccc2)C2CCS(=O)(=O)C2)cc1 (configuration not stated) | ? | 20µM* | . | i
Brc1ccc(/C=C2\C=Cc3ccccc32)cc1 | . | . | 8% | .
Cc1cccc(CN2C(=O)c3ccccc3S(=O)(=O)c3ccc(C(=O)N(C)Cc4ccccc4)cc32)c1 | ? | 14% | . | i
Cc1scc(C(=O)N2CCN(c3ccc(Cl)cc3)CC2)c1C | i | 14µM* | 7% | i
COc1ccc(-c2nc3ccccc3n2Cc2ccc(Cl)cc2)cc1 | i | 22µM* | . | i
CC(C)OC1=CC(=O)OC(c2cccc(Cl)c2)C1 (configuration not stated) | i | 22µM* | 12% | i
O=C1Nc2ccccc2CCc2ccccc21 | i | 13% | -5%[1.84 µM] | i
Cn1c(=O)c2nc(-c3ccccc3)c(-c3ccccc3)nc2n(C)c1=O | i | 32µM* | -31% | i
c1ccc2c(-c3csc(-c4ccncc4)n3)c[nH]c2c1 | i | 4µM* | 15% | i
O=C(COc1ccccc1)N1CCN(c2ncnc3c2cnn3-c2ccccc2)CC1 | i | 14µM* | 9% | i
CN(Cc1ccccc1)C(=O)c1ccc2c(c1)N(Cc1ccccc1F)C(=O)c1ccccc1S2(=O)=O | 32µM* | 1% | . | i
COc1ccc(Nc2nc3cc(-c4ccsc4)sc3c(=O)n2C)cc1OC | 28µM* | ? | 16% | i
Fc1cccc(Cl)c1C1SCc2nc3ccccc3n21 (configuration not stated) | i | 13µM* | 6% | i
SMILES | FUS suppressor | TDP43 rescue | aSyn yeast inh | Abeta yeast res
CCOC(=O)c1ccc(N=C2C(=S)N(c3ccc(C(=O)OCC)cc3)C(=N)N2/N=C/c2ccccc2)cc1 | 28µM* | 0% | 1% | i
COCCNC(=O)c1ccc2c(c1)nc(C)n2-c1cccc(Cl)c1 | i | . | . | i
CCN1CCN(C(=S)NCC2CCCO2)CC1 (configuration not stated) | i | -15% | -13% | i
Cc1sc2ncn(CC(=O)Nc3cccc(C(F)(F)F)c3)c(=O)c2c1S(=O)(=O)N1CCC(C)CC1 | i | 12% | . | i
S=C(Nc1ccc(Cl)c(Cl)c1)NC1CCCCC1 | i | -2% | -16% | i
Cc1cc(Cl)ccc1OC(C)C(=O)N1CCCN(C(=O)C(C)Oc2ccc(Cl)cc2C)CC1 (configuration not stated) | ? | 32µM* | ? | i
Cc1cc(-c2csc(N)n2)c(C)n1C | i | -3% | -8% | i
O=C(COC(=O)CCC(=O)c1ccc(Cl)cc1)NCc1ccc(F)cc1 | i | 14µM* | 2% | i

Screening results from PubChem.
